Only some compounds are listed: those with a hit (about 2.4% of all), similar ones and a draw of the others.
CHT inh: inhibitors of human choline transporter CHT | High affinity choline transporter 1 (Homo sapiens), Q9GZV3 | CHT-expressing cells, membrane potential dye, choline response; active compounds read low | B-score at 10 µM | 310,000 tested, 0.86% active | AID 488975, 2010;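 active = B-score over 3 SD under the library average, and starting fluorescence ratio not unusually high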;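 also: choline stimulus applied at its EC90 after an EC20 pre-addition; B-score computed on integrated fluorescence ratio after choline addition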
Target sequence (Q9GZV3 whole entry, looked up): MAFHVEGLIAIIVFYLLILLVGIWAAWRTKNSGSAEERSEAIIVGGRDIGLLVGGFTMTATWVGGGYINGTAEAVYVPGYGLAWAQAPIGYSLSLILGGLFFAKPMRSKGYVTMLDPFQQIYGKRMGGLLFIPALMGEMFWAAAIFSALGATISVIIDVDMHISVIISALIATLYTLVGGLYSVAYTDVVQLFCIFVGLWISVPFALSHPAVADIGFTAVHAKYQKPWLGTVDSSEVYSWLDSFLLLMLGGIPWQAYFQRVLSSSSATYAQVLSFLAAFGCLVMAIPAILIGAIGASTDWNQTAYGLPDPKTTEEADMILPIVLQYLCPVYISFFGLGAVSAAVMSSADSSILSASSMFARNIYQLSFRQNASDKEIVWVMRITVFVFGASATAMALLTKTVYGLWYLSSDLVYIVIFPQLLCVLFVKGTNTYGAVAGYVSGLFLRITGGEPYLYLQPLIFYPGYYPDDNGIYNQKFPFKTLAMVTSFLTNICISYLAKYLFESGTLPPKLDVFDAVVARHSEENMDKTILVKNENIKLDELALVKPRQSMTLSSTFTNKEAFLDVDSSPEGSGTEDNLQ
CHT allo act: CHT positive allosteric modulators, primary screen, cell-based, membrane potential dye, choline EC20; B-score at 10 µM; 310,000 tested, 0.49% active; CHT-expressing cells; active compounds read high; LV-AA mutant CHT in HEK293 cells; AID 488977, 2010; High affinity choline transporter 1 (Homo sapiens), Q9GZV3;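 active = initial fluorescence not abnormally high and integrated response B-score, plate-corrected, over 3 SD above library mean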
ANO1 activ: TMEM16A chloride channel activators or potentiators, primary screen, cell-based, HTS; Anoctamin-1 (Mus musculus), Q8BHY3; B-score at 10 µM; 340,000 tested, 0.3% active; HEK293 TMEM16A/YFP-H148Q/I152L, iodide quench fluorescence; active compounds read low;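 active = fluorescence-ratio B-score plate-corrected deviation score at least 3 library SD below zero, with starting fluorescence score within 5 deviations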;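 also: channel opened by trigger with iodide after compound preincubation; score built on the fluorescence ratio of max minus min over baseline; more negative score means more quench and so TMEM16A activation or potentiation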
ANO1 block: TMEM16A chloride channel inhibitors, primary screen, cell-based, HTS; Anoctamin-1 (Mus musculus), Q8BHY3; HEK293 TMEM16A/YFP iodide influx fluorescence, ionomycin; normalized B-score (activity score, 25-100; higher = stronger inhibition) at 10 µM; 310,000 tested, 1.2% active;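 active = ratio plate-corrected score three or more library SD toward inhibition, starting fluorescence score within five deviations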;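 also: score derived from kinetic fluorescence span divided by baseline fluorescence per well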
CHT inh conf: CHT inhibitors, confirmation, cell-based, membrane potential dye, duplicate; shares compounds with CHT inh; CHT-expressing cells, choline membrane potential dye; LV-to-AA substituted CHT, HEK293 cells; CHT activity remaining % of control (active compounds read low), % at 10 µM; 2,400 tested, 70% active;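 active = choline transporter activity left, mean of duplicates at 10 µM, below buffer-only control mean minus 3 SD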;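 also: depolarization triggered by choline at its EC90 following an EC20 pre-addition; 0% = hemicholinium-3 full block and 100% = buffer-only control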
HEK293 CHT ctr: membrane potential effects in parental HEK293, counter-screen for CHT inhibitor project, cell-based, membrane potential dye; choline response; active = decrease or increase beyond buffer ±3SD; shares compounds with CHT inh; 2,400 tested, 4% active; AID 493222, 2011; membrane potential ratio readout (active if shifted either direction beyond buffer ±3SD; no single direction) at 10 µM;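 also: parental cells lack the transporter so any hit is non-specific; ratio is peak minus trough fluorescence over baseline after EC90 choline challenge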
* = called active by the depositor; i = inactive; . = no result shown.

SMILES	CHT inh	CHT allo act	ANO1 activ	ANO1 block	CHT inh conf	HEK293 CHT ctr
CC(=O)NC(CC(=O)NCCN1C(=O)S/C(=C\c2ccccc2)C1=O)c1ccccc1 (stereo not given)	-5.66*	i	i	i	57.2%*	i
CCN(Cc1ccccc1)C(=O)c1ccc(N(C)S(=O)(=O)c2ccc(C)cc2)cc1	i	i	i	i	.	.
CSc1ccc(CN(C)C(=O)C(Cc2ccccc2)NC(=O)c2ccccc2)cc1 (stereo not given)	i	i	i	i	.	.
CCN(CC)C(=O)c1ccc(COc2ccccc2Br)o1	-8.15*	i	i	i	57.7%*	i
CN1CCCN(C(=O)/C=C/c2ccc(F)cc2)CC1	i	i	i	i	.	.
N#CCc1nc2ccc(S(=O)(=O)N3CCOCC3)cc2s1	i	i	i	i	.	.
COc1ccc(S(=O)(=O)NCCSc2ccc(C)cc2)cc1OC	i	i	i	i	.	.
COc1cccc(CNC(=S)NC2CCCC2)c1	i	i	i	i	.	.
O=C(CCCN1C(=O)/C(=C/c2cccs2)SC1=S)NNC(=O)c1cccnc1	i	i	i	i	.	.
CCCN(CCC)CCCNC(=S)Nc1ccc2nc(N3CCN(CC)CC3)cc(C)c2c1	-6.68*	i	i	i	49.2%*	2.17*
Cc1cccc(-n2c(SCC(=O)NC3CCCC3)nnc2-c2ccoc2C)c1	i	i	i	i	.	.
CCC(C)(C)n1nnnc1C(c1ccncc1)N1CCN(c2cccc(OC)c2)CC1 (stereo not given)	i	i	i	i	.	.
CCc1nnc(NC(=O)c2nc(S(=O)(=O)Cc3cccc(C)c3)ncc2Cl)s1	-6.1*	i	i	i	30.3%*	i
CCOC(=O)N1CCN(Cc2nc3c(c(=O)n(C)c(=O)n3C)n2Cc2cccc3ccccc23)CC1	i	i	i	i	.	.
O=C(c1cn(-c2ccccc2)nc1-c1ccc(Cl)cc1)N1CCOCC1	-5.56*	i	i	i	58.7%*	i
COc1ccc(OCc2cccc(C(=O)Nn3cc([N+](=O)[O-])cn3)c2)cc1	-7.06*	i	i	i	69.0%*	i
Clc1cccc(Cl)c1CNC1CCCC1	-5.5*	i	i	i	11.0%*	-10.5*
COC(=O)c1ccc(COC(=O)CNS(=O)(=O)c2ccc(C)cc2)cc1	i	i	i	i	.	.
COc1cc(OC)c(NC(=O)CC(=O)Nc2cc(Cl)c(OC)cc2OC)cc1Cl	i	i	i	i	.	.
CCNC(=O)COC(=O)c1cc(S(=O)(=O)N2CCCc3ccccc32)ccc1Cl	i	i	i	i	.	.
CC1CN(c2snnc2C=C2C(=O)OC(C)(C)OC2=O)CC(C)O1 (stereo not given)	i	i	i	i	.	.
NC(N)=Nc1nc(C2COc3ccccc3O2)cs1 (stereo not given)	-8.76*	i	i	i	46.4%*	i
Cc1nnc(C)c2c(C)n(C(C)c3ccccc3)c(C)c12 (stereo not given)	i	i	.	i	.	.
COc1ccc2cc(C#N)c(SCC(=O)N3CCCC3)nc2c1	i	i	i	i	.	.
CCOC(=O)C1=C(c2ccccc2)NC(=O)NC1c1ccc(O)c(OCC)c1 (stereo not given)	i	i	i	i	.	.
SMILES	CHT inh	CHT allo act	ANO1 activ	ANO1 block	CHT inh conf	HEK293 CHT ctr
COc1ccccc1CCNC(=O)c1ccc(OC)c(OC2CCN(C(C)C)CC2)c1	-12*	i	i	i	8.6%*	i
Cc1cnc(C)c(N2CCN(Cc3nc(-c4cccc(F)c4F)oc3C)CC2)n1	-7.21*	i	i	i	28.6%*	i
Cc1ccc(NC(=S)N2CCN(S(C)(=O)=O)CC2)cc1	i	i	i	i	.	.
CC1CCCC(NC(=O)CCNC(=O)c2ccc(Br)cc2)C1C (stereo not given)	-5.09*	i	i	i	i	i
O=S(=O)(NCC1CCCO1)c1ccc(Oc2ccccc2)cc1 (stereo not given)	-5.57*	i	i	i	i	i
CCNC(=S)N1CCN(CC(=O)Nc2ccc(OC)cc2)CC1	i	i	i	i	.	.
COc1ccc2c(c1)c(CC(=O)OC(C)C(=O)N(C)C)c(C)n2C(=O)c1ccc(Cl)cc1 (stereo not given)	i	i	i	i	.	.
c1ccc(CCCCN2C(Nc3ccccc3)=NC[C@@H]2Cc2ccccc2)cc1	-7.52*	i	i	i	32.2%*	i
Cc1c(O)ccc(/C(Cc2ccc3ccccc3n2)=N\N)c1O	-5.88*	i	i	i	56.4%*	i
COc1ccc(CC(=O)Nc2cc(S(=O)(=O)N3CCOCC3)ccc2N2CCCC2)c(OC)c1	.	.	i	.	.	.
CC1CCN(S(=O)(=O)c2nnc(NC(=O)c3cccc(Cl)c3)s2)CC1	-6.56*	i	i	i	i	i
CN(C)CCCNC(=O)COc1ccc(Br)cc1Cl	i	i	i	i	.	.
Cc1cc(C)c(C#N)c(SCC(=O)C(C)(C)C)n1	i	i	i	i	.	.
COc1ccc(C2CC(=O)Oc3c(C(CCN4CCCCC4)c4ccc(N(C)C)cc4)c(OC)cc(OC)c32)cc1 (stereo not given)	-5.9*	i	i	i	47.2%*	i
COc1cccc2c(=O)cc(C)n(CC(=O)Nc3ccccc3C)c12	i	i	i	i	.	.
COc1ccc2c(c1OC)C(=O)N1c3ccccc3C(=O)N(c3ccccc3)C21 (stereo not given)	-8.53*	i	i	i	i	i
NC(=O)c1ccc(C(F)(F)F)n(Cc2c(Cl)cccc2Cl)c1=O	i	i	i	i	.	.
CCc1c(O)nc(SCc2ccccc2)n(C(C)CC)c1=O (stereo not given)	-5.17*	i	i	i	i	i
Cc1nc([N+](=O)[O-])c(Br)n1Cc1ccccc1	-9.97*	i	i	i	60.7%*	i
COC(=O)C(C)Oc1ccc2c3c(c(=O)oc2c1)CCCCC3 (stereo not given)	-5.16*	i	i	i	i	i
NC(=O)CC(NC(=O)c1ccccc1)c1ccc(N2CCCCCC2)c([N+](=O)[O-])c1 (stereo not given)	-8.6*	i	i	i	13.3%*	i

From PubChem
